Measured values reported in doi:10.1101/2024.03.05.583629.

The sequences below were run against pT7_6His-AlfaTag-HOXD13 (human, UniProt P35453 263-343) (assay: PADIT-seq). Settings: dsDNA, one strand shown.
pT7_6His-AlfaTag-HOXD13, sequence (P35453 263-343): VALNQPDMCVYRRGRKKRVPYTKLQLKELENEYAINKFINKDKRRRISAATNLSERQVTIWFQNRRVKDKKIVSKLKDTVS
“CTCGAGGATATCAAGATCTGGCCTCGGCCGATTAAAAGGAACCTCTAGCTAGCCGACTCACTATAGGGATAATCGCCCTGAGCAAAGACC” showed a binding signal of 1.2 ± 0.104 log2FC.
“CTCGAGGATATCAAGATCTGGCCTCGGCCTTTTACCTGGAACCTCTAGCTAGCCGACTCACTATAGGGATAATCGCCCTGAGCAAAGACC” showed a binding signal of -0.0573 ± 0.0997 log2FC.
“CTCGAGGATATCAAGATCTGGCCTCGGCGCGGTAGCGGGAACCTCTAGCTAGCCGACTCACTATAGGGATAATCGCCCTGAGCAAAGACC” showed a binding signal of -1.07 ± 0.136 log2FC.
In the case of “CTCGAGGATATCAAGATCTGGCCTCGGCAATCTAAAAGGAACCTCTAGCTAGCCGACTCACTATAGGGATAATCGCCCTGAGCAAAGACC”, the binding signal is reported as -0.296 ± 0.111 log2FC.
Work on “CTCGAGGATATCAAGATCTGGCCTCGGCATTTTATTCGGAACCTCTAGCTAGCCGACTCACTATAGGGATAATCGCCCTGAGCAAAGACC” yielded a binding signal of 1.83 ± 0.0742 log2FC.
“CTCGAGGATATCAAGATCTGGCCTCGGCTTTTTATCCGGAACCTCTAGCTAGCCGACTCACTATAGGGATAATCGCCCTGAGCAAAGACC” was tested, and the binding signal was 1.15 ± 0.0852 log2FC.
With “CTCGAGGATATCAAGATCTGGCCTCGGCATTTTAGGTGGAACCTCTAGCTAGCCGACTCACTATAGGGATAATCGCCCTGAGCAAAGACC” the binding signal was 0.159 ± 0.111 log2FC.
Work on “CTCGAGGATATCAAGATCTGGCCTCGGCTTTTTACTGGGAACCTCTAGCTAGCCGACTCACTATAGGGATAATCGCCCTGAGCAAAGACC” yielded a binding signal of 2.73 ± 0.0875 log2FC.
Work on “CTCGAGGATATCAAGATCTGGCCTCGGCGCCGTAAAAGGAACCTCTAGCTAGCCGACTCACTATAGGGATAATCGCCCTGAGCAAAGACC” yielded a binding signal of 1.76 ± 0.0756 log2FC.
“CTCGAGGATATCAAGATCTGGCCTCGGCCTTTTACACGGAACCTCTAGCTAGCCGACTCACTATAGGGATAATCGCCCTGAGCAAAGACC” showed a binding signal of 1.93 ± 0.075 log2FC.
